Data taken from PubChem BioAssay (NCATS).
Inconclusive results are not listed. Active and inactive are the calls of the source. Calls follow the shape of the dose curve; as a rule, active = well fitted activation curve with a large enough effect; inconclusive = small, poorly fitted or top-dose-only effect; inactive = flat fitted curve, though single readings scatter.

Test: qHTS for Hypoxia signaling pathway (HIF-1) agonists against the NCATS CANVASS Library (AID 1347375); as to activation: 0% is about no effect
Settings: HRE-bla ME-180 cells, HIF-1 beta-lactamase reporter, 17 h; series mostly up to 38.3 µM; activation: at the top concentration
Description: Natural products and their derivatives continue to be wellsprings of nascent therapeutic potential. However, many laboratories have limited resources for biological evaluation, leaving their previously isolated or synthesized compounds largely or completely untested. To address this issue, the Canvass library of natural products was assembled (https://tripod.nih.gov/canvass), in collaboration with academic and industry researchers, for quantitative high-throughput screening (qHTS) across a diverse set of cell-based and biochemical assays. The pure (>85% purity by liquid chromatography/mass spectrometry [LC/MS]) Canvass library of 346 natural products were submitted by 45 academic laboratories and companies around the world. We collected pure natural products to circumvent deconvolution and structure elucidation due to time and resource limitations. The library was formatted into 1536-well plates and evaluated in 50 qHTS (in an 11-pnt concentration series) bioassays with broad scope of disease-relevant mechanisms. The resulting data set from 50 different assays was then systematically analyzed to identify overall trends and specific natural products with interesting biological activities. Reported herein are the results of each individual qHTS and their corresponding assay protocol. During hypoxic conditions, the cellular responses are regulated in large part through the activation of the heterodimeric transcription factor called hypoxia-inducible factor-1 (HIF-1). The assay used is a beta-lactamase reporter gene under control of the hypoxia responsive element (HRE) that has been stably integrated into ME-180 cells. This assay identifies inducers of the HIF-1-signaling pathway. The cytotoxicity of the compound library against HRE-bla ME-180 cell line was tested in parallel by measuring cell viability using CellTiter-Glo assay (Promega, Madison, WI) in the same assay wells. The compounds were also tested for auto fluorescence that may interfere with the biological target readout resulting in potential false positives and/or negatives. National Center for Advancing Translational Sciences (NCATS), Rockville, MD National Institute of Health (NIH), Bethesda, Maryland
HIF-1 agonist assay protocol: HRE-bla ME-180 cells were dispensed at 2,000 cells per well in 6 uL of assay medium containing 0.5% dialyzed FBS into black wall/clear-bottom 1536-well plates using a Multidrop Combi (Thermo Scientific, Waltham, MA) dispenser. After the assay plates were incubated at 37C and 5% CO2 for 5 hrs, 23 nL of compounds dissolved in DMSO, positive controls or DMSO only was transferred to each well of the assay plate using a Pintool station (Kalypsys, San Diego, CA). The assay plates were incubated at 37C and 5% CO2 for 17 hrs. One uL of LiveBLAzerTM B/G FRET substrate (CCF4-AM) (Life Technologies) was added to each well using a Flying Reagent Dispenser (Aurora Discovery, San Diego, CA). After 2 hr incubation at room temperature, fluorescence intensity (405 nm excitation, 460 nm and 530 nm emissions) was measured using an Envision plate reader (PerkinElmer, Shelton, CT). To assess cell viability (and for data normalization), 4uL of CellTiter-Glo (Promega) was added to the assay plate using the BioRAPTR dispenser and incubated at room temperature for 30 min. Luminescence signal was obtained using the ViewLux microplate reader (PerkinElmer) using a clear emission mirror, and a 15 sec exposure time, 1x binning settings.
Potency is read from the fitted curve at half-maximal effect.

| SMILES | activation | Potency |
| --- | --- | --- |
| CCN1C[C@]2(C)CC[C@H](O)[C@]34C1C(C[C@H]23)[C@@]12CC[C@H](CC14)[C@](O)(COC(=O)c1ccc(OC)c(OC)c1)[C@H]2O (some centres not stated) | 1.74% (inactive) |  |
| CCC(=O)CCCCC[C@@H]1NC(=O)[C@H]2CCCCN2C(=O)[C@H]([C@@H](C)CC)NC(=O)[C@H](Cc2cn(OC)c3ccccc23)NC1=O | -4.33% (inactive) |  |
| CC1=CC2CC[C@@H]3[C@@H](C)C[C@H](C)[C@@H](C1)N23 (some centres not stated) | 4.7% (inactive) |  |
| CC[C@@H]1CN2CC[C@@]3(O)C(=Nc4cccc(OC)c43)[C@@H]2C[C@@H]1/C(=C\OC)C(=O)OC | 2.09% (inactive) |  |
| CC=C1CN(C=O)[C@H]2C[C@@H]1[C@@H](C(=O)OC)[C@@]13CCOC21Nc1ccccc13 (some centres not stated) | -0.981% (inactive) |  |
| CN1C(=O)[C@]23CC4C(C)(C)[C@@]5(C[C@@]41CN2CC[C@@]3(C)O)C(=O)Nc1c5ccc2c1OC=CC(C)(C)O2 (some centres not stated) | -2.26% (inactive) |  |
| CC(=O)N[C@H]1CCN2CCC[C@H]12 | -1.44% [at 85.4 µM] (inactive) |  |
| C[C@@H]1CC[C@@H](c2ccoc2)N2C[C@@]3(CC[C@@H]12)CS[C@@]1(CC[C@H]2[C@H](C)CC[C@@H](c4ccoc4)N2[C@@H]1O)C3 |  | 8.38 µM (active) |
| C/C=C1/CN2CC[C@]34C(=Nc5ccccc53)[C@@H]2C[C@@H]1[C@H]4C(=O)OC | -0.729% [at 76 µM] (inactive) |  |
| CNCCc1c[nH]c2ccccc12 | -1.21% (inactive) |  |
| CO[C@H](c1ccccc1)[C@H]1NC(=O)C(C)NC(=O)C(C[C@@H](C)CO)N(C)C(=O)[C@@H](C(O)c2cn(C(C)(C)C3CO3)c3ccccc23)NC(=O)C(C(C)C=C(C)C)NC(=O)C(CC(C)C)N(C)C(=O)C(C(C)C)NC1=O (some centres not stated) | -3.65% [at 22.9 µM] (inactive) |  |
| CCCC[C@@H]1CC[C@H]2CCCC(CCC)N12 (some centres not stated) | 4.6% (inactive) |  |
| CCC[C@H]1CC[C@H]2[C@H](C)CCC[C@H]2N1 | 2.84% (inactive) |  |
| CC[N@@+]1([O-])C[C@]2(C)CC[C@@H](O)[C@@]34C5C[C@H]6CC[C@@]5(C(C[C@H]23)C41)[C@H](O)[C@@]6(O)CO (some centres not stated) | 1.8% (inactive) |  |
| CNCCc1ccc(O)cc1 | -0.279% (inactive) |  |
| CCN1C[C@]2(C)CC[C@@H](O)[C@]34C1[C@H](C[C@H]23)C12CCC(CC14)[C@](O)(CO)[C@H]2O (some centres not stated) | 0.688% (inactive) |  |
| CCCCC[C@@H]1OC(=O)[C@@H](C)N(C)C(=O)[C@H](CCCCC)OC(=O)C(C)N(C)C(=O)[C@H](CCCCC)OC(=O)[C@@H](C)N(C)C(=O)[C@H](CCCCC)OC(=O)C(C)N(C)C1=O (some centres not stated) | 2.05% (inactive) |  |
| COC(=O)C1=C2Nc3ccccc3[C@@]23CCN2CC(C(C)=O)C1C[C@H]23 (some centres not stated) | 1.81% (inactive) |  |
| COc1ccc2c3c([nH]c2c1)C(C)=NCC3 |  | 13.3 µM (active) |
| CO[C@@H](/C=C/CC/C=C/C(=O)O)[C@@H](O)[C@H](C)/C=C(\C)[C@@H](O)[C@H](C)C(=O)CCCC1CC(=O)NC(=O)C1 | 1.49% (inactive) |  |
| COc1ccc(C23Oc4cc(OC)cc(OC)c4[C@](O)([C@H](c4ccccc4)C2C(=O)NCCCCNC(=O)c2ccccc2)[C@@H]3O)cc1 (some centres not stated) | 3.09% (inactive) |  |
| NCCc1ccccc1 | -1.52% (inactive) |  |
| CNCCc1ccccc1 | -1.59% (inactive) |  |
| COc1ccc2c(c1)[nH]c1c(C)nccc12 | 5.14% [at 76 µM] (inactive) |  |
| C[C@]12CC(O)C3[C@@H](CCC4C[C@@H](O)CC[C@@]43CO)[C@@]1(O)CCC2C1=CC(=O)OC1 (some centres not stated) | -1.23% (inactive) |  |
| CO[C@@H](/C=C/CC/C=C/C(=O)O)[C@@H](O)[C@H](C)[C@@H](O)/C(C)=C/[C@H](C)C(=O)CCCC1CC(=O)NC(=O)C1 | 4.51% (inactive) |  |
| C=C1[C@@H](C)[C@H]2[C@H](Cc3ccccc3)NC(=O)[C@]23OC(=O)/C=C/[C@H](O)CCC[C@@H](C)C/C=C/[C@H]3[C@@H]1O | -2.16% (inactive) |  |
